Values joined by “and” are separate entries in the source; they are usually repeats but may differ in a detail not shown here. Identical values can stand only once. This is part of a sample that, as a whole, favours compounds with a hit. Of some 83,000 tested, about 20% had one in any assay.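 96-well plates, one dose, 48 hours. Percent growth reported; active if below 10.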 Active and inactive are the calls of the source.
These compounds were tested on MDA-MB-468 breast (assay: NCI-60 one-dose screen, 48 h (100 = growth as untreated, 0 = no growth, -100 = all killed)). Conditions: 10 µM unless noted.
With `O=C1/C=C/[C@@H](O)[C@@H]2C[C@@H](O)C[C@H]2/C=C/CCC[C@H](CO)O1` the growth was -20.1% (active). With `CN(C)c1ccc(/C=N/NC(=O)c2cccc3ccccc23)c(Cl)c1` the growth was -7.38% (active). `N=c1c(S(=O)(=O)c2ccccc2)cc2c(=O)n3ccccc3nc2n1CC1CCCO1` (stereo not given) was tested, and the growth was 121% (inactive). In the case of `O=CN1N=C(c2cccc(Nc3ccncc3)c2)CC1c1ccc2c(c1)OCO2` (stereo not given), the growth is reported as 88.7% (inactive). With `O=C(Nc1ncc(Cc2cccc(C(F)(F)F)c2)s1)c1ccc(-n2cnnn2)cc1` the growth was 16.7% (inactive). `Clc1ccc2c(NCCCn3ccnc3)c3oc4ccccc4c3nc2c1` was tested, and the growth was 39.7% (inactive). With `Cc1ccc(C(SCC(N)C(=O)O)(c2ccccc2)c2ccc(C)cc2)cc1` (stereo not given) the growth was -1.71% (active). `COc1cc(C2C=C(c3ccc(Cl)cc3)N=C3SC(C)=CN32)cc(OC)c1OC` (stereo not given) was tested, and the growth was 80.2% (inactive). For `CCCCCCNC(=O)Oc1ccc(/C(=C(\C)c2ccc(OC)cc2)c2ccc(OCCN3CCCCC3)cc2)cc1`, the growth was 75.6% (inactive). For `Cc1ncc(C(=O)Nc2ccc(CN3CCN(C)CC3)c(C(F)(F)F)c2)cc1C#Cc1cnc(N)c2cnccc12`, the growth was -6.82% (active). In the case of `O=C(NOC[C@H](O)CO)c1ccc(F)c(F)c1Nc1ccc(I)cc1F`, the growth is reported as 106% (inactive). With `CC(C)C1=CC2=C(C=O)C[C@@H]3[C@](C)(CCC[C@@]3(C)C(=O)OCC#CCN3CCCC3)[C@H]2CC1` the growth was 51.3% (inactive). With `FC(F)(F)c1cccc(Nc2nc3ccccc3nc2Nc2cccc(C(F)(F)F)c2)c1` the growth was -12.9% (active). For `COc1ccc(/C=C(/C(=O)n2cnnn2)c2cc(OC)c(OC)c(OC)c2)cc1`, the growth was 13.6% (inactive). In the case of `Cc1cc2c(-c3nc4ccccn4c3N)c(O)c(O)cc2c(O)c1-c1c(C)cc2c(-c3nc4ccccn4c3N)c(O)c(O)cc2c1O`, the growth is reported as -2.1% (active). In the case of `O=[N+]([O-])c1ccc(O)c2ncccc12`, the growth is reported as 30.6% (inactive) and 1.77% (active). With `COc1ccc2c(c1)[nH]c(=O)c1c3cccnc3cn21` the growth was 6.19% (active). With `C/C(=C(/c1ccc(Cl)cc1)c1ccc(OCCN)cc1)c1ccc(C)cc1` the growth was 108% (inactive). With `CN(C)C/C=C/C(=O)Nc1cc2c(Nc3ccc(F)c(Cl)c3)ncnc2cc1O[C@H]1CCOC1` the growth was -40.5% (active). With `Cc1cc(C(=O)NN)c(C#N)c(=O)[nH]1` the growth was 122% (inactive). With `O=C(O)c1ccc(NCc2cn(-c3ccc(C(F)(F)F)cc3)nc2-c2ccc(C(=O)O)cc2)cc1` the growth was 123% (inactive). `CNc1nc2ncn(C)c2c(=O)[nH]1` was tested, and the growth was 101% (inactive). For `CCCCCCCCCCCCOB(OCCCCCCCCCCCC)OCCCCCCCCCCCC`, the growth was 99.2% (inactive). In the case of `COc1ccc(C2CC(c3cccc(OCCCCOc4cccc(C5=NN(C(C)=O)C(c6ccc(OC)cc6)C5)c4)c3)=NN2C(C)=O)cc1` (stereo not given), the growth is reported as 23.7% (inactive). `COc1cccc(-c2nn(C(C)(C)C)cc2-c2ccnc(NCCCNS(=O)(=O)c3ccc(C)cc3)c2)c1` was tested, and the growth was 104% (inactive). In the case of `Cc1cc(N=Nc2ccc(-c3ccc(N=Nc4ccc(O)c(C(=O)O)c4)cc3)cc2)c(N)c(N=Nc2ccc(C(=O)O)cc2)c1N`, the growth is reported as 92.6% (inactive). With `c1cnc2c(-c3nc4ccc5[nH]ncc5c4c4c3CCCC4)c[nH]c2c1` the growth was 10.9% (inactive). With `CCC(CC(C)C)Nc1ccc(NC(CC)CC(C)C)cc1` (stereo not given) the growth was 71.3% (inactive). With `COc1ccc(/C=C/c2nc(Nc3ccc(Cl)cc3)c3ccccc3n2)cc1` the growth was 28.1% (inactive). With `N=c1c(C(=O)OCc2ccccc2)ncc(CCl)n1O` the growth was 68.6% (inactive). `N#Cc1c(N)nnn1Cc1cc(=O)oc2ccc(O)cc12` was tested, and the growth was 101% (inactive). With `COc1ccc(/C=C/C(=O)N2CCC(O)CC2)cc1OC1CCCC1` the growth was 114% (inactive). For `COc1cccc(C2(C)Nc3ccccc3-c3nc4ccccc4n32)c1` (stereo not given), the growth was 109% (inactive). In the case of `O=C1/C(=C\c2ccc(Br)cc2)CN(C(=O)c2ccccc2F)C/C1=C\c1ccc(Br)cc1`, the growth is reported as -54.1% (active). For `Cc1ccc(Nc2nc(N)nc(N)c2N=O)cc1Cl`, the growth was 40% (inactive). In the case of `Cc1cc(C)nc(SCC(=O)Nc2cccc(N=Cc3ccccc3O)c2)n1`, the growth is reported as 87.8% (inactive). For `CCCC(OC(C)=O)c1ccc2c(c1)OCO2` (stereo not given), the growth was 103% (inactive). In the case of `CN1C(=O)N(C)C2C1NN=c1s/c(=C\c3ccsc3)c(=O)n12` (stereo not given), the growth is reported as 34.3% (inactive). For `NC(N)=NN=C(c1ccccc1)c1ccccc1`, the growth was -31.3% (active). For `O=C(C(=O)c1cc(Br)ccc1O)c1cc(Br)ccc1O`, the growth was 29.5% (inactive).
